Test results published in the supplement of paper PMC3334620.
In all, about 33,000 sequences were measured (“E-score (-0.5 to 0.5)”: median about -0.011, highest 2% from about 0.28 on). For the sample, the highest values were picked, then their nearest neighbours and some sequences at random.

molecular target: T1, Gcr1 (UniProt P07261); test: PBM E-score (8-mer binding enrichment) (E-score (-0.5 to 0.5)); higher = stronger / more preferred TF binding; conditions: protein concentration: 100 nM; construct: GST-full length
T1 sequence: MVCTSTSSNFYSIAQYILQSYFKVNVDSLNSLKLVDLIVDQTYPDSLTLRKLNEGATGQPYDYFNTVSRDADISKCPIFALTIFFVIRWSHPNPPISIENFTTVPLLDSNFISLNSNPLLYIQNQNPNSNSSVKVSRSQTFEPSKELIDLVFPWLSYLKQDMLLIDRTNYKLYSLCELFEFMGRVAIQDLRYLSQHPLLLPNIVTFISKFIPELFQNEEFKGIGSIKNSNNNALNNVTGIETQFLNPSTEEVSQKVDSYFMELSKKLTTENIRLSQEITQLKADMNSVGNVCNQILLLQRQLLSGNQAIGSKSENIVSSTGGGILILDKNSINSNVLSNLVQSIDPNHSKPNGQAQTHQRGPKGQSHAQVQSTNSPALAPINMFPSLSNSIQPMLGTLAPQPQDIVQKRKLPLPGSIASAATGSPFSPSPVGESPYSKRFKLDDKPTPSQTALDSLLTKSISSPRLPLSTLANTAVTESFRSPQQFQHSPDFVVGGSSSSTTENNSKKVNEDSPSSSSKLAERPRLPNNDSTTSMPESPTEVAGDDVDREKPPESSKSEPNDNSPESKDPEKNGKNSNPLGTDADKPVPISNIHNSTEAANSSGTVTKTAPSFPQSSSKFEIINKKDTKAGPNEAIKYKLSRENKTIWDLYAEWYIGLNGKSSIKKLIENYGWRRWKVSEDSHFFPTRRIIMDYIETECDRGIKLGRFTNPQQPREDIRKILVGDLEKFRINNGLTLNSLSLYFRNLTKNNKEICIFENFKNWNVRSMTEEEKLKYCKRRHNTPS
Method in brief: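 Using PURExpress in vitro transcription/translation, GST-tagged yeast transcription factors were made in full-length or DNA-binding-domain form. These were applied at about 100-200 nM to double-stranded universal all-10-mer Agilent arrays, and bound protein was detected with fluorescent anti-GST. Scans were normalised with masliner before the Universal PBM Analysis Suite assigned E-scores to ungapped eight-base words pooled with their reverse complements.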

Sequence	PBM E-score
CAGGCGCG	-0.0119
GTCCACGA	-0.0295
AAGATGCC	0.31
CACAGGAA	0.118
ATAGAGGG	0.137
CCGGCAGG	-0.253
CACCACCG	-0.0609
TCAGCTGA	-0.106
GAAGCCCA	0.368
AGCGAGCA	-0.108
CACCAGTC	-0.02
CTACGAAG	0.0785
AATAGACT	0.0888
CCCCTCAA	-0.118
AGGCTGCC	0.382
GTCCACTA	0.334
GTCAAAAA	0.144
AGATTCCG	0.284
GCGTCCAC	0.339
GCGCTTCC	0.348
CGCAGCCA	0.365
TCCACTCA	0.189
CTGGATGA	0.0353
TCTAGGAA	0.105
CCTACGGC	-0.146

Sequence	PBM E-score
GGTTCCTA	0.342
CAGCTTGC	-0.267
AGTCTTCG	-0.124
GATGCCCC	0.248
AGGTATCG	0.019
GGCGCCCC	0.308
GGGCACCC	0.321
CGCACCCG	0.0194
CGGGATTA	-0.0698
CTGTGGGC	0.0855
CGGGAGAC	0.036
ACTGGAAG	0.463
GTATTTAA	0.117
ATCACTCC	-0.0513
CTGGAATA	0.259
AGTTGCAA	-0.105
AGACATTA	-0.0316
CAGAATCC	0.161
AAGTGGTG	0.281
AGGATTGA	0.106
AGAGCCAA	-0.13
GAACGACC	-0.165
CCTTCGTA	0.00994
ACAGCAGC	0.288
CGGACACC	0.0465

Sequence	PBM E-score
GGGACCCA	0.303
CGGAAGAA	-0.0973
AGCGTCAC	-0.078
AAGATGCT	0.288
AGCTTCTC	0.25
AAGCTTCC	0.353
AACCCTGT	-0.0296
GATAACAC	-0.12
GGGATAAC	0.0951
AGGGACCC	-0.0366
CAGCACCA	0.277
AGGCAGCG	0.0171
GCGTATAA	0.353
ATCTATGA	-0.0683
CATTACAG	-0.0702
CTCTGGAA	0.256
GGCACCAA	0.335
ATGCATCA	-0.0769
AAGGATGA	-0.116
ACGAGAGG	-0.238
GTAATTTA	0.109
CCATGGGC	0.0107
GTAAAGGA	0.149
AAGGCCTT	-0.343
CAGCATCG	0.0157

Sequence	PBM E-score
CGGGAACG	-0.0928
GACAAGAC	0.0539
GAATGGCC	-0.116
AGCCAGAA	0.13
ACTATTTA	0.293
GCGAAGAC	-0.133
CTCTTTAA	-0.101
ATTCCTGG	0.165
AAAATGCG	0.143
AATGCTAC	-0.0602
CGGGCGTC	0.307
TCCACTAA	0.418
ACTAATGC	0.0263
AGTCCCGA	-0.15
AGTGTCAG	-0.142
GCTTGGAA	-0.114
AGATGCTA	0.25
GGACGTCA	-0.115
AGTGTCCA	0.057
GATATTGC	0.00295
CTATAGAC	-0.109
GCTTCTAA	0.116
ACCGTTAA	-0.119
ACACTGGA	0.264
CGCAACCA	0.147

Sequence	PBM E-score
AGCGTCAA	0.0252
CGACGCCA	0.157
ATGCGCTC	0.0347
AGCCCGCA	0.225
GGTGTTCA	0.106
GGCACCCC	0.322
GACTGGAC	0.0539
CGTCCAGA	0.233
TCCTAGAA	0.174
CTCCTGAA	0.085
CGGGCTGA	-0.241
CAATTCCA	0.0815
ATAGAGGC	0.174
CGGGCGCC	0.421
ACCAACGG	-0.0789
CGGCAACA	0.206
ATCAGGAG	0.0606
TAGAGGAA	0.396
GCAGATAC	0.0819
AATGGATG	0.134
GGAGCCAA	0.33
CAGGCCAG	-0.207
AAGAATCA	0.142
CGATGCTA	0.266
CACGGCCG	-0.152

Sequence	PBM E-score
AACAATCC	-0.0423
AGGACGCA	0.0414
CAATTGGG	-0.0107
AGTCCTGG	0.0342
ACATCCTA	0.166
GTTCATAA	0.0771
ACGCGCAT	-0.0657
CGCTGCCG	0.175
AATCTTGA	0.1
AACAGTGC	-0.142
TAAGCCGA	-0.177
CGGGCAGC	0.309
TATGCCAA	-0.104
ACGGCTCT	-0.00284
CTGGCGCA	-0.119
ACGTAGCT	0.282
ACACAATA	0.0111
AATAGATC	-0.0063
CACTCCCG	-0.134
AGCACCAT	0.282
CCACTAGA	0.235
ACGCTTCA	-0.0408
ATTCCGAA	0.147
AAGACGCT	0.218
CGCTCGAC	-0.094

Sequence	PBM E-score
AGACCCAT	-0.152
CGATTTAC	-0.039
TGGCGCCA	0.37
ACCAGCTC	-0.149
ATTTCGGC	0.141
ATGTGCCG	-0.205
GAAAGGAA	0.0552
ACGCAGCA	-0.0163
CCTGGAAC	-0.0042
AATAGACG	0.286
AGCACACC	-0.188
GGGGCACC	0.351
ACAGTCCT	-0.141
CCGCGAGC	-0.0368
CTCATTCC	0.0687
AGACGAAT	0.0336
GATCTCAC	-0.257
ATAAGAAA	0.171
TGGTGGAA	0.124
AGTTGGAA	0.187
GCTCGAGC	0.321
AAGGCGCC	0.258
CCGGAAGG	0.0607
AATAAGAA	0.328
GTGGTAGA	-0.166

Sequence	PBM E-score
CAGTCTAC	-0.0756
GGTAGATA	0.00026
CGGGCATA	-0.232
CTCTAAAC	0.0413
AAAGTCTT	-0.247
GAGTCCCC	-0.0421
CCCCTCAC	-0.0282
ATGAACAC	0.0906
CATCAACA	0.015
ATCGTGGC	-0.103
CGACTGGA	0.316
CGCTTCCA	0.351
TCTAAGAA	0.0856
AGCATCTA	0.319
ACGGTGGG	0.116
AGGCACCT	0.16
ACCCCGTA	-0.0035
CTCAATAC	-0.00463
ATGGAAGG	-0.201
CGGGACCA	0.00102
AGGTAGTC	0.072
AGTTCCAT	-0.107
GGCGCCAC	0.253
AGGGTGCG	0.0402
AAGGTATC	0.158

Sequence	PBM E-score
CGGATTGA	-0.116
AATAGCGC	0.0793
CGAACTAC	0.00469
AAGACGCG	0.278
GGCAGCCA	0.422
CAGCTGCC	0.352
CCATACTA	0.0399
ACGCGTCC	0.292
CCGGAACG	-0.0389
GAATTCCA	0.369
ACCGCCTC	-0.14
CGCTTCTA	0.259
CCAGGCCG	-0.117
ACTCGCCG	-0.00848
AATAGGCG	0.168
ACGGATTC	0.237
CTGGGTGC	0.244
CGCAGCTA	0.34
CTAGGAAC	0.149
CACTGGAG	-0.0119
AGGTATCC	0.28
GGTGTGAA	-0.0292
